GBA activity = modulators of human glucocerebrosidase; purified enzyme, resorufin glucoside fluorescence (screen aimed at inhibitors), 20 min; Potency, µM; actives 1.1% (n = 48,000); AID 360; in the data active means potency below about 15 µM; inconclusive means mostly about 16 µM to 33 µM;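 further: the screen sought inhibitors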
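Wild-type enzyme at 0.2 nM final in 50mM citric acid/KH2PO4, 10mM sodium taurocholate, 0.01% tween-20, pH 5.9, with resorufin beta-D-glucopyranoside at 30 uM final. Compounds titrated, 20 min at RT, red fluorescence read; AC50 from titration.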
PK Bst = alters activity of Bacillus stearothermophilus pyruvate kinase; AID 361; actives 1.2% (n = 51,000); Potency, µM; purified pyruvate kinase, luminescence ATP production; ribose 5-phosphate activator present at AC10; in the data active means potency below about 11 µM; inconclusive means mostly about 12 µM to 25 µM;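 the screen sought inhibitors and activators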
Luciferase inh = blocks Photinus pyralis firefly luciferase activity; actives 2.2% (n = 72,000); P08659; Potency, µM (top dose mostly 57.1 µM), most hits filed as inhibitors; purified firefly luciferase, luminescence, 8 min; further: nearly all actives have a fitted effect of over 40% in size
Target sequence (P08659 whole entry, looked up): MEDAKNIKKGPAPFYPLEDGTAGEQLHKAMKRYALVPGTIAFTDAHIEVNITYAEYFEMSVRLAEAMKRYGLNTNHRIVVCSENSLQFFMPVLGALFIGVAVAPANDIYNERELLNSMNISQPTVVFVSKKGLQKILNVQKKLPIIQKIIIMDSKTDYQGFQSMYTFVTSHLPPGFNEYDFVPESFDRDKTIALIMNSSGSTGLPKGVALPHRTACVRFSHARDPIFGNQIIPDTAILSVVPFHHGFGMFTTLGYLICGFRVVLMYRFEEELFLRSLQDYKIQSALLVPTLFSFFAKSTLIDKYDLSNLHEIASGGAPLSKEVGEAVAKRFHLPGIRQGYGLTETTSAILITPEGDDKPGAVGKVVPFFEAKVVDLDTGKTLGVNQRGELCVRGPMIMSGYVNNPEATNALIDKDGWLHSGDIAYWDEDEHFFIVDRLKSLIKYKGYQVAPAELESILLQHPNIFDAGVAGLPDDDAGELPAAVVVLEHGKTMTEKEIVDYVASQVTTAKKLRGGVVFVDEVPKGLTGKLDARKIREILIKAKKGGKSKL
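Firefly luciferase (PKLight detection mix) with 10 uM ATP in pH 7.2 imidazole buffer (KCl, MgCl2, Tween 20, BSA). Compounds tested across a concentration series (qHTS). Luminescence read after 8 min at ambient temperature.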
Epigenetic mod = epigenetic modulators derepressing GFP locus in mouse cells; actives 0.09% (n = 68,000); Potency, µM (top dose mostly 46.1 µM); mouse C127i GFP locus derepression, cytometry, 30 h
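Murine C127i mammary cells carrying a silenced, stably integrated CMV-driven GFP reporter were treated with compound for 30 hours at 37 C. After PBS washes, GFP-positive cells were counted by laser-scanning microplate cytometry.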
UbGFP stabilizer = ubiquitin-GFP accumulation via proteasome inhibition. Ubiquitin-GFP reporter cells, proteasome inhibition, GFP fluorescence; response scale: untreated = 0%, 10 µM MG-132 = 100%. Potency, µM (titrated, usually from 45.9 µM), usual class: activators. 67,000 tested, under 10 active. AID 526; active means well fitted activation curve with a large enough effect, not every such curve was filed as active; inconclusive means small, poorly fitted or top-dose-only effect, or another doubt; inactive means no such curve, though single readings can be large or run the other way
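Proteasome blockade was scored as a rise in GFP-expressing U2OS cells carrying a ubiquitin(G76V)-GFP construct, imaged after 4 hr compound treatment at 37 °C across a 46 uM–2.9 nM series.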
HBB splice mod = modulators of hemoglobin beta chain splicing | HBB splicing reporter cell assay, activation; EGFP reporter with mutant IVS2-654 intron; response scale: normalised to 500 nM splice-correcting PNA | Potency, µM (series often up to 46.1 µM), actives largely listed as activators | actives 0.06% (n = 65,000) | AID 925
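Compounds were applied for 2 days to HeLa EGFP-654 cells, 500/well in Optimem with 2% FCS. The reporter's EGFP is disrupted by mis-splicing of beta-globin intron IVS2-654. Readout: summed well GFP fluorescence from 488 nm laser scanning; reference was 500 nM antisense […] 654 PNA.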
Of the large screens only hits and unclear results are named; the others gave an inactive call. A selection: hits, their analogues and other compounds. The true share with any hit is near 3.3%. Unless noted, the call rests on the fitted dose curve; in most records, active means well fitted curve in the direction sought with a large enough effect; inconclusive means small, poorly fitted or top-dose-only effect, or another doubt; inactive means no such curve, though single readings can be large; an effect the other way counts as inactive or inconclusive.

COc1cccc(NC(=O)COc2ccccc2C(N)=O)c1	PK Bst inconclusive, Luciferase inh 7.9µM
CCC(=O)Nc1cccc(-c2nc3ccccc3o2)c1	none (no result: PK Bst)
COc1ccc2c(Cl)cc(NC(=S)Nc3ccccc3)nc2c1	none (no result: GBA activity, PK Bst)
Cc1ccc(-n2c(SCC(=O)Nc3ccc4c(c3)OCO4)nnc2-c2cccs2)cc1	GBA activity 9.3
O=C(CSc1nnnn1-c1ccc(Cl)cc1)NC(=O)Nc1ccc2c(c1)OCCO2	Luciferase inh 2.5µM
O=C(CN1CCN(Cc2ccccc2)CC1)N1CCCc2c1c(=O)oc1ccc(O)cc21	GBA activity 14
O=C1C(Cl)=C(NCCCN2CCOCC2)C(=O)N1CCc1ccccc1	GBA activity 11
COc1cccc2sc(Nc3nnc(-c4ccccc4Cl)o3)nc12	Luciferase inh 16µM (no result: GBA activity, PK Bst, Epigenetic mod)
COc1ccc(C(=O)Nc2cc(OC)cc(OC)c2)cc1	Luciferase inh 3.98µM (no result: GBA activity, PK Bst)
COc1ccc(OCCSc2ncccn2)cc1	Luciferase inh 25µM (no result: PK Bst)
CCOC(=O)c1cnn(-c2cc(C)c3ccccc3n2)c1N	GBA activity 12 (no result: PK Bst)
Cc1ccc2nc3c(cc2c1)CN(Cc1ccco1)C(=NCC1CCCO1)S3 (stereo not given)	none
CCOC(=O)C1=C(c2ccccc2)NC(SCC(=O)Nc2cccc(C)c2)=C(C#N)C1c1ccco1 (stereo not given)	none
COC(=O)c1ccc(-c2cc(C(=O)O)c3cc4c(cc3n2)OCCO4)cc1	PK Bst inconclusive, Luciferase inh 3.2µM
CN1CCN(c2ncc3nc(-c4ccccc4)c(=O)n(C4CC4)c3n2)CC1	none (no result: GBA activity, PK Bst)
O=c1oc(-c2cccs2)nc2scc(-c3cccs3)c12	Luciferase inh 13µM
O=S(=O)(NCCCCCCc1ccccc1)c1cccc2c(Cl)cccc12	none (no result: GBA activity, PK Bst, HBB splice mod)
CNC(=O)c1cc2ccccc2o1	none (no result: GBA activity, UbGFP stabilizer, HBB splice mod)
O=C(COC(=O)CSc1nnc(-c2ccc(Cl)cc2)o1)NCc1ccc2c(c1)OCO2	GBA activity 11
CN1CCN(c2ccc(Cl)cc2NS(=O)(=O)c2ccccc2Cl)CC1	GBA activity 13, Epigenetic mod inconclusive
CCCCOc1ccc(C(=O)Nc2ccncc2)cc1	GBA activity 6.2 (no result: PK Bst)
c1ccc(-c2noc(-c3cccnc3)n2)cc1	Luciferase inh 13µM (no result: GBA activity, PK Bst)
CCC(=O)Nc1cccc(NC(=O)c2cc3ccccc3o2)c1	Luciferase inh 3.98µM (no result: GBA activity, PK Bst)
Cn1cccc1C(=O)N1CCC2(CCCN(c3ccccc3)C2)CC1	none (no result: GBA activity, PK Bst)
O=C(Nc1ccc(F)cc1)c1cccc2c1C(=O)N(Cc1ccccn1)C2	PK Bst 11 (no result: GBA activity)
Cc1c(C(=O)O)cnc2cc(-c3ccc(Cl)cc3)nn12	Luciferase inh 12.6µM (no result: GBA activity, PK Bst, Epigenetic mod)
COc1ccc2[nH]cc(CCNc3ncncc3-c3ccccc3Cl)c2c1	none (no result: GBA activity, PK Bst)
CN(C)c1oc(-c2ccccc2F)nc1C#N	none (no result: GBA activity, PK Bst, Epigenetic mod)
COC(=O)c1ccc(C(NC(=O)OCc2ccccc2)/C(=C/[C@@H](C)C(=O)NCc2ccccc2)c2cccnc2)cc1 (stereo not given in full)	none (no result: GBA activity, PK Bst, Luciferase inh, Epigenetic mod, UbGFP stabilizer)
Cc1ccc(-n2nnnc2SCC(=O)NC(=O)Nc2ccc3c(c2)OCCO3)cc1	GBA activity inconclusive
Cc1ccc(NCc2nc3ccccc3n2C)cc1	PK Bst inconclusive, Luciferase inh 12.6µM
CCS(=O)(=O)Nc1ccc(-c2nnc(SCC(=O)c3ccc(NC(C)=O)c(OC)c3)o2)cc1	none (no result: HBB splice mod)
Cc1cc(C)c(C)c(S(=O)(=O)NCc2ccco2)c1C	PK Bst 11
CCc1nnc(NC(=O)c2ccc(S(=O)(=O)N(CC)Cc3ccccc3)cc2)o1	GBA activity 14
CCC(C)(C)n1nnnc1CN(Cc1cccs1)Cc1cc2cc(OC)ccc2[nH]c1=O	none
NC([N-]/N=C/c1ccccn1)=[S]=[Fe].O=S(=O)(O)O	none (no result: GBA activity, PK Bst)
CC(C)=CCC/C(C)=C/CO/N=C1/C[C@@H](O)[C@@H](O)[C@@H]2[C@H]3C(=O)N(c4ccc(F)cc4F)C(=O)[C@@H]3CC[C@@H]12	none (no result: GBA activity, PK Bst, Epigenetic mod, UbGFP stabilizer)
COc1ccc(OCCCSc2ncccn2)cc1	Luciferase inh inconclusive (no result: GBA activity, PK Bst)
